# Values joined by “and” are separate entries in the source; they are usually repeats but may differ in a detail not shown here. Equal entries are not always repeated. Inconclusive results are not listed. Where a call stands in place of a potency, no number is given. The source holds several records for some structures; these can differ, active in one and inactive in another. Active and inactive are the calls of the source. Unless noted, the call rests on the fitted dose curve; in most records, active means well fitted curve in the direction sought with a large enough effect; inconclusive means small, poorly fitted or top-dose-only effect, or another doubt; inactive means no such curve, though single readings can be large; an effect the other way counts as inactive or inconclusive.
# Key:
# [1] = High-throughput drug toxicity screening in the BPDCN cell line Cal-1 (AID 1224825; call rule not given here); settings: Cal-1 BPDCN cell viability, qHTS; at 45.8 µM (top of the series) unless noted
# Method in brief: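 Percent activity derived from CellTiter-Glo luminescence, scaling DMSO to 100% and 9.2 uM final bortezomib to 0%. BPDCN Cal-1 cells (500/well, RPMI plus 10% FBS) incubated with compounds 48 hours at 37C before reading.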
# [2] = qHTS assay for measurement of the activity of small molecule inhibitors on Zika virus induced Caspase-3 activity in human iPSC derived neural progenitor cells (hNPCs) (AID 1224857); further: nearly all actives have a fitted effect of over 65% in size; further: potency means the concentration at half of the fitted maximal effect
# Method in brief: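 After overnight (16–20 h) culture at 350 cells/well, hNPCs get compound, then ZIKV 2 FFU/cell one hour later. Six hours on, Caspase-Glo 3/7 is added and luminescence measured.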
# [3] = qHTS assay for measurement of the activity of small molecule inhibitors on Zika virus induced Caspase-3 activity in human astrocytoma cells (AID 1224859); further: potency means the concentration at half of the fitted maximal effect
# Method in brief: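 Inhibition of Zika-induced caspase-3/7 activity: SNB-19 cells, 1 h compound pretreatment, ZIKV 2 FFU/cell for 6 h at 37 C, Caspase-Glo luminescence read-out.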
# [4] = qHTS Screen of the MIPE 4.0 Collection Against Ewings Sarcoma (RDES) (AID 1259252); further: nearly all actives have a fitted effect of over 35% in size; further: potency means the concentration at half of the fitted maximal effect
# Method in brief: (§1)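 CellTiter-Glo luminescence after 48 h compound exposure (titration) gave viability; percent activity used DMSO-treated cells as no inhibition and medium-only wells as full inhibition. Cells grown in RPMI/5% FBS, dosed 4 h post-seeding.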
# [5] = qHTS Screen of the MIPE 4.0 Collection Against Ewings Sarcoma (TC32) (AID 1259256); further: nearly all actives have a fitted effect of over 45% in size; further: potency means the concentration at half of the fitted maximal effect
# Method in brief: as §1
# [6] = qHTS assay to identify small molecule inhibitors of chordoma cells - UCH-2 (AID 1259356)
# [7] = P-glycoprotein substrates identified in KB-8-5-11 adenocarcinoma cell line, qHTS therapeutic library screen (AID 1346987); further: nearly all actives have a fitted effect of over 65% in size; further: potency means the concentration at half of the fitted maximal effect
# Method in brief: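 Compounds are pinned in dose-response onto KB-8-5-11 cells (500 cells/well, colchicine-free medium) and left 72 h at 37 degree C. CellTiter-Glo luminescence then yields AC50 values.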
# [8] = Natriuretic polypeptide receptor (hNpr1) antagonism - Pilot counterscreen GloSensor control cell line (AID 1347045; calls by dose curve; further: potency means the concentration at half of the fitted maximal effect)
# Method in brief: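 Control counterscreen: luciferase cGMP-biosensor HEK293 cells (no Npr1) received compound for 30 min at room temperature after GloSensor substrate loading. Luminescence was measured before and 20 min after soluble guanylyl cyclase activation by 50 uM nitroprusside.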
# [9] = target: Atrial natriuretic peptide receptor 1 (Homo sapiens) (UniProt P16066); experiment: Natriuretic polypeptide receptor (hNpr1) antagonism - Pilot screen (AID 1347049; calls by dose curve;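 further: HEK293 cells with hNpr1 and GloSensor cGMP luciferase stimulated by 0.1 nM hNppA; agonist-evoked cGMP luminescence read 20 min after hNppA addition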)
# Chain of Atrial natriuretic peptide receptor 1 (Homo sapiens) (P16066 whole entry, looked up): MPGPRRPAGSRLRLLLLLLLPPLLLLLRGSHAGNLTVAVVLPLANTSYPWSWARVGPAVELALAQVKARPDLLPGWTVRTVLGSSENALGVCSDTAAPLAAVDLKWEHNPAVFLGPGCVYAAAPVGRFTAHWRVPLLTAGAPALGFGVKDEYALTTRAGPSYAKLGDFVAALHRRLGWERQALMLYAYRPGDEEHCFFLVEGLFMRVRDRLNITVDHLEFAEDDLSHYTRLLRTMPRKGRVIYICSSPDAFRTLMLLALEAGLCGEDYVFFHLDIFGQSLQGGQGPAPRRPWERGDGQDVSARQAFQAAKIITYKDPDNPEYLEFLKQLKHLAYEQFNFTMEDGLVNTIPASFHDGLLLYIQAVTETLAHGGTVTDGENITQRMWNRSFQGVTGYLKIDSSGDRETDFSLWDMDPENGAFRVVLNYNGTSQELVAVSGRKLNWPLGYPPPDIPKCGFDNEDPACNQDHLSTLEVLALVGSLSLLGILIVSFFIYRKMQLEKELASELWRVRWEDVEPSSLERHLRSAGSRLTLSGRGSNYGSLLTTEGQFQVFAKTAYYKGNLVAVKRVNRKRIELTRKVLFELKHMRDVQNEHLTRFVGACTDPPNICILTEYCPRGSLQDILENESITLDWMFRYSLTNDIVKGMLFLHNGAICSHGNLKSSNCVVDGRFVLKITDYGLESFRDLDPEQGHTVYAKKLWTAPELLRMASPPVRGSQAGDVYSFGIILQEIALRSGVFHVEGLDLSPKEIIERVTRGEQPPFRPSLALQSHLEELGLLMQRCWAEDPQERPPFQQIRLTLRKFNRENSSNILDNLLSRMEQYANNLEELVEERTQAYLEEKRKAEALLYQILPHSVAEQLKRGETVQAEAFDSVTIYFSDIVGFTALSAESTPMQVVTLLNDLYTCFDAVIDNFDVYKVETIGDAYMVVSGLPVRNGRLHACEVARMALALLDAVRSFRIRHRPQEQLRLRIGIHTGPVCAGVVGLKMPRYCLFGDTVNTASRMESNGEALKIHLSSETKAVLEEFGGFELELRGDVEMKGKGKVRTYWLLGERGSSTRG
# Method in brief: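 Receptor antagonism read as cGMP-dependent luminescence in hNpr1/pGS-40F HEK293 cells: pre-read after 30 min compound exposure, post-read 20 min after hNppA agonist at 0.1 nM final, all at room temperature, protected from light; A-71915 titration as control.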
# [10] = target: Atrial natriuretic peptide receptor 2 (Homo sapiens) (UniProt P20594); experiment: Natriuretic polypeptide receptor (hNpr2) antagonism - Pilot subtype selectivity assay (AID 1347050; calls by dose curve)
# Chain of Atrial natriuretic peptide receptor 2 (Homo sapiens) (P20594 whole entry, looked up): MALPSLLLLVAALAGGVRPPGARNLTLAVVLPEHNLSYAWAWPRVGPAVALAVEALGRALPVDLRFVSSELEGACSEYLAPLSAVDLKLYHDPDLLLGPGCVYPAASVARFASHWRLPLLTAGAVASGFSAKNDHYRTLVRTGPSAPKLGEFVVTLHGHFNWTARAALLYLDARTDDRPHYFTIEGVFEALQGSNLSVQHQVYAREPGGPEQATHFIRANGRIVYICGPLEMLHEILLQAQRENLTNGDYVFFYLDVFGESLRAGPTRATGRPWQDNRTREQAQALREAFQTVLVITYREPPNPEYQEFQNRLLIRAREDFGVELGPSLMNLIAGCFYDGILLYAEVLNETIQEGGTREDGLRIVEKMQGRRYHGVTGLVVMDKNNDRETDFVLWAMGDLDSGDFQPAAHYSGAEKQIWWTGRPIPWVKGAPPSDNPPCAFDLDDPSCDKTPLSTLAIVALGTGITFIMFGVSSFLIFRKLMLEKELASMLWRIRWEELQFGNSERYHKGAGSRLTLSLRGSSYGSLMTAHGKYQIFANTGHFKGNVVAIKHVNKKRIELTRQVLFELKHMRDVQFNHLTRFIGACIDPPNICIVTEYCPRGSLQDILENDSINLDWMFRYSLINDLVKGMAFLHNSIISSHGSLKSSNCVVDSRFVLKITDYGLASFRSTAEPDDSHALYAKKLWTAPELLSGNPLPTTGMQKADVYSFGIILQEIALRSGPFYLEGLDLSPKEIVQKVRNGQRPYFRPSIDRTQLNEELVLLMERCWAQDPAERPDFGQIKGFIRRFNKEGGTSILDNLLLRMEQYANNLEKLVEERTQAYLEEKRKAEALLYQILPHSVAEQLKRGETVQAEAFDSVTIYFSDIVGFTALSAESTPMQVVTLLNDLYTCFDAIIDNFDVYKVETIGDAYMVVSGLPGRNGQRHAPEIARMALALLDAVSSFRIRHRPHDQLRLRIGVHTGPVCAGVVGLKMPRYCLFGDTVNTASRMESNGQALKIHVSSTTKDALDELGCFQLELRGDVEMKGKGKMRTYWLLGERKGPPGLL
# Method in brief: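 Antagonist mode: compounds (LOPAC1280, seven 1:5 dilutions) added 30 min before 1 nM hNppC stimulation of hNpr2-HEK293 cGMP-sensor cells; luminescence read before and 20 min after agonist at ambient temperature.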
# [11] = qHTS Screen of the MIPE 4.0 Collection Against Ewings Sarcoma (TC71) (AID 1259253); further: nearly all actives have a fitted effect of over 40% in size; further: potency means the concentration at half of the fitted maximal effect
# Method in brief: as §1
# [12] = qHTS Screen of the MIPE 4.0 Collection Against Ewings Sarcoma (EW8) (AID 1259255); further: nearly all actives have a fitted effect of over 35% in size; further: potency means the concentration at half of the fitted maximal effect
# Method in brief: as §1
# [13] = qHTS assay to identify small molecule inhibitors of chordoma cells - UCH-1 (AID 1259355); further: nearly all actives have a fitted effect of over 55% in size
# Method in brief: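 800 cells/well, overnight attach; compounds pinned at 15 concs, then auranofin/camptothecin/doxorubicin/rubitecan/topotecan combo added; 48hr 37 C, 5% CO2; CellTiter-Glo, 30min RT, luminescence.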
# [14] = P-glycoprotein substrates identified in KB-3-1 adenocarcinoma cell line, qHTS therapeutic library screen (AID 1346986); further: nearly all actives have a fitted effect of over 60% in size;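 further: potency means the concentration at half of the fitted maximal effect; potency is for cytotoxicity meaning loss of cell viability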
# Method in brief: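 Viability read by CellTiter-Glo after 72 h compound exposure in dose-response of KB-3-1 and KB-8-5-11 (P-gp-high) cells. Hits needed AC50 < 10 uM, >50% maximum response and curve class -1.1 to -2.4. Cherry-picks retested ± tariquidar, including pcDNA/MDR-19 HEK-293 pair.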
# [15] = Identifying Small Molecule Inhibitors of Pancreatic Cancer Stem Cells (SN12C, Adherent) (AID 1259358);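 further: cell survival measured after 48 h of compound exposure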
# Method in brief: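 Cytotoxicity read by CellTiter-Glo luminescence after 48 h compound exposure at 37C; percent activity scaled between DMSO-treated cells and cell-free wells. Spheroid formats used cells pre-formed 14 days in stem cell media on hydrogel.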
# [16] = Identifying Small Molecule Inhibitors of Pancreatic Cancer Stem Cells (SN12C, Spheroid) (AID 1259360); settings: Potency: SN12C spheroid viability
# Method in brief: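 Adherent (2D) versus sphere (3D) formats; spheres generated 14 d in SCM beforehand. Compound transferred by pin tool after 4 h, 48 h incubation, CellTiter-Glo endpoint.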
smiles,measurement,setting,value
CNC[C@H](O)c1ccc(O)c(O)c1,viability (% of control),[1],79.5% [at 92.2 µM]
same,Potency,[2],inactive
same,Potency,[3],inactive
same,Potency,[4],42.9 µM (active)
same,Potency,[5],38.2 µM (active)
same,Potency,[6],inactive
same,Potency,[7],inactive
same,Potency,[8],inactive
same,Potency,[9],inactive
same,Potency,[10],inactive
Cc1cc(C2CCCCC2)n(O)c(=O)c1,viability (% of control),[1],5.31%
same,Potency,[2],inactive
same,Potency,[3],inactive
same,Potency,[11],5.26 µM (active)
same,Potency,[12],14.8 µM (active)
same,Potency,[5],2.64 µM (active)
same,Potency,[13],inactive
same,Potency,[14],6.51 µM (active)
CCC1=C(C)CN(C(=O)NCCc2ccc(S(=O)(=O)NC(=O)NC3CCC(C)CC3)cc2)C1=O (stereo unspecified),viability (% of control),[1],118%
same,Potency,[2],inactive
same,Potency,[3],inactive
same,Potency,[11],inactive
same,Potency,[12],inactive
same,Potency,[5],inactive
same,Potency,[6],inactive
same,Potency,[7],inactive
CC(=O)Nc1ccc(O)cc1,viability (% of control),[1],33.3%
same,Potency,[2],inactive
same,Potency,[3],inactive
same,Potency,[4],inactive
same,Potency,[11],inactive
same,Potency,[7],inactive
CC(=O)N1CCN(c2ccc(OC[C@H]3CO[C@](Cn4ccnc4)(c4ccc(Cl)cc4Cl)O3)cc2)CC1,viability (% of control),[1],22.2%
same,Potency,[2],inactive
same,Potency,[3],inactive
same,Potency,[4],16.6 µM (active)
same,Potency,[13],inactive
same,Potency,[6],inactive
same,Potency,[8],18.5 µM (active)
same,Potency,[9],inactive
same,Potency,[10],inactive
CN1C(C(=O)Nc2ccccn2)=C(O)c2sccc2S1(=O)=O,viability (% of control),[1],90.4%
same,Potency,[2],inactive
same,Potency,[3],inactive
same,Potency,[4],5.9 µM (active)
same,Potency,[12],inactive
same,Potency,[13],inactive
same,Potency,[6],inactive
same,Potency,[7],inactive
OC(CN1CCN(c2cccc(Cl)c2)CC1)C(c1ccccc1)c1ccccc1 (stereo unspecified),viability (% of control),[1],88.8%
same,Potency,[2],inactive
same,Potency,[3],inactive
same,Potency,[4],inactive
same,Potency,[5],16.6 µM (active)
same,Potency,[7],inactive
same,Potency,[8],inactive
same,Potency,[10],inactive
C[C@H](Cc1ccc(O)c(O)c1)[C@@H](C)Cc1ccc(O)c(O)c1,viability (% of control),[1],5.77%
same,Potency,[2],inactive and 26.4 µM (active)
same,Potency,[3],inactive
same,Potency,[11],13.2 µM (active)
same,Potency,[12],16.6 µM (active)
same,Potency,[5],13.2 µM (active)
same,Potency,[6],inactive
same,Potency,[7],inactive
same,Potency,[9],inactive
same,Potency,[10],inactive
CC1(C)NC(=O)N(c2ccc([N+](=O)[O-])c(C(F)(F)F)c2)C1=O,viability (% of control),[1],105%
same,Potency,[2],inactive
same,Potency,[3],inactive
same,Potency,[4],inactive
same,Potency,[12],inactive
same,Potency,[13],inactive
same,Potency,[6],inactive
same,Potency,[7],13 µM (active) and inactive
same,Potency,[8],inactive
same,Potency,[10],inactive
CCC[C@@H]1C[C@@H](C(=O)N[C@@H]([C@H]2O[C@H](SC)[C@H](O)[C@@H](O)[C@H]2O)[C@@H](C)O)N(C)C1,viability (% of control),[1],114%
same,Potency,[2],inactive
same,Potency,[3],inactive
same,Potency,[4],inactive
same,Potency,[12],inactive
same,Potency,[5],inactive
same,Potency,[6],inactive
Cc1nc(-c2ccc(OCC(C)C)c(C#N)c2)sc1C(=O)O,viability (% of control),[1],105%
same,Potency,[2],5.26 µM (active) and inactive
same,Potency,[3],4.18 µM (active)
same,Potency,[4],inactive
same,Potency,[12],inactive
same,Potency,[5],inactive
same,Potency,[7],inactive
N=C(N)c1ccc2cc(OC(=O)c3ccc(N=C(N)N)cc3)ccc2c1,viability (% of control),[1],102%
same,Potency,[2],inactive
same,Potency,[3],inactive
same,Potency,[4],inactive
same,Potency,[12],inactive
same,Potency,[5],inactive
same,Potency,[13],inactive
same,Potency,[6],inactive
same,Potency,[7],inactive
CCCCCCCCOc1ccccc1C(=O)Nc1ccc(C(=O)OCC[N+](C)(CC)CC)cc1,viability (% of control),[1],14.9%
same,Potency,[2],16.6 µM (active) and inactive
same,Potency,[3],inactive
same,Potency,[4],inactive
same,Potency,[12],16.6 µM (active)
same,Potency,[13],inactive
same,Potency,[6],inactive
same,Potency,[7],inactive
CS(=O)(=O)OCCCCOS(C)(=O)=O,viability (% of control),[1],62.5%
same,Potency,[2],inactive
same,Potency,[3],inactive
same,Potency,[4],inactive
same,Potency,[12],inactive
same,Potency,[13],inactive
same,Potency,[6],inactive
same,Potency,[7],inactive
COc1cc2nc(N3CCN(C(=O)C4CCCO4)CC3)nc(N)c2cc1OC (stereo unspecified),viability (% of control),[1],88.2%
same,Potency,[2],inactive and 13.2 µM (active)
same,Potency,[3],14.8 µM (active)
same,Potency,[4],inactive
same,Potency,[12],inactive
same,"activity, negative = inhibition",[13],-3.3% [at 1.88 µM] (inactive)
same,Potency,[6],inactive
same,Potency,[8],inactive
same,Potency,[9],inactive
same,Potency,[10],inactive
Cc1cccc(CN2CCN(C(c3ccccc3)c3ccc(Cl)cc3)CC2)c1 (stereo unspecified),viability (% of control),[1],94%
same,Potency,[2],inactive
same,Potency,[3],inactive
same,Potency,[4],20.9 µM (active)
same,Potency,[5],13.2 µM (active)
same,Potency,[13],inactive
same,Potency,[6],inactive
COc1c2occc2cc2ccc(=O)oc12,viability (% of control),[1],93.5%
same,Potency,[2],inactive
same,Potency,[3],inactive
same,Potency,[4],inactive
same,Potency,[12],inactive
same,Potency,[13],inactive
same,Potency,[6],inactive
CC(C)c1nc(CN(C)C(=O)N[C@H](C(=O)N[C@@H](Cc2ccccc2)C[C@H](O)[C@H](Cc2ccccc2)NC(=O)OCc2cncs2)C(C)C)cs1,viability (% of control),[1],94.9%
same,Potency,[2],inactive
same,Potency,[3],inactive
same,Potency,[4],inactive
same,Potency,[12],16.6 µM (active)
same,Potency,[7],inactive
Nc1nc(N)c(N=O)c(OCC2CCCCC2)n1,viability (% of control),[1],15.6%
same,Potency,[2],inactive
same,Potency,[3],inactive
same,Potency,[4],14.8 µM (active)
same,Potency,[11],16.6 µM (active)
same,Potency,[12],18.7 µM (active)
same,Potency,[8],inactive
same,Potency,[9],inactive
same,Potency,[10],inactive
Nc1ncn([C@H]2C[C@H](O)[C@@H](CO)O2)c(=O)n1,viability (% of control),[1],47.1%
same,Potency,[2],inactive
same,Potency,[3],inactive
same,Potency,[4],0.418 µM (active)
same,Potency,[11],2.35 µM (active)
same,Potency,[13],inactive
same,Potency,[6],inactive
same,Potency,[14],inactive
Cn1c(NCCN(CCO)CCCc2ccc([N+](=O)[O-])cc2)cc(=O)n(C)c1=O,viability (% of control),[1],67.6%
same,Potency,[2],inactive
same,Potency,[3],inactive
same,Potency,[4],20.9 µM (active)
same,Potency,[11],18.7 µM (active)
same,Potency,[13],inactive
same,Potency,[6],inactive
Nc1ccc(S(N)(=O)=O)cc1,viability (% of control),[1],112%
same,Potency,[2],inactive
same,Potency,[3],inactive
same,Potency,[4],inactive
same,Potency,[12],inactive
same,Potency,[5],inactive
same,Potency,[13],inactive
same,Potency,[6],inactive
COc1cc2c(N3CCN(C(=O)Nc4ccc(OC(C)C)cc4)CC3)ncnc2cc1OCCCN1CCCCC1,viability (% of control),[1],11.3%
same,Potency,[2],inactive
same,Potency,[3],inactive
same,Potency,[4],26.4 µM (active)
same,Potency,[12],23.5 µM (active)
same,Potency,[5],18.7 µM (active)
same,Potency,[15],inactive
same,Potency,[16],inactive
